RORg inh: blocks mouse ROR gamma transcriptional activity; Potency, µM (doses to about 53.6 µM), for the others: top-dose activity change, negative = inhibition, hits mostly inhibitors; AID 2551; actives 5.4% (n = 310,000); Drosophila S2 Gal4-RORgamma UAS-luciferase reporter, 20 h; further: on the % scale 0 is the no-effect control and ±100 the full control effect; nearly all actives have a fitted effect of over 60% in size
Target sequence (P51450 whole entry, looked up, the tested form may be a part): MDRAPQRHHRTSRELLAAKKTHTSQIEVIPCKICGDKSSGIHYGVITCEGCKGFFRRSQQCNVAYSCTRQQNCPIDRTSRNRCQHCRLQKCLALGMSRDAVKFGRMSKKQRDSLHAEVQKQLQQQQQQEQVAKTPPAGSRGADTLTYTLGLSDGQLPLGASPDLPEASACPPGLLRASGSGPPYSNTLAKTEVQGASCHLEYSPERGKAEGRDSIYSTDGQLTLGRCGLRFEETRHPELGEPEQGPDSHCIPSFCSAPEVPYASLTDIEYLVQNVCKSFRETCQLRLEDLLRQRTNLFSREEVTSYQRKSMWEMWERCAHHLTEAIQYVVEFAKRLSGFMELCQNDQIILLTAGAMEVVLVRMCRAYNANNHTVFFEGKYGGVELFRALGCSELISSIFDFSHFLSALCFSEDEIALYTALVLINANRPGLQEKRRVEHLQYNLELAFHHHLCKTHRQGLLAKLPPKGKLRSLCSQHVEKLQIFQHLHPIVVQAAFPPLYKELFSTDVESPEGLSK
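Compounds are pin-transferred onto Drosophila Schneider cells expressing a copper-inducible Gal4–ROR gamma transactivation domain fusion. After 1 hr, copper sulfate is added to 700 uM final; luciferase is read 20 hr later.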
TGFb SMAD3 inh: blocks TGF-b signaling. Potency, µM (titrated, usually from 46.1 µM), for inactives: top-dose activity, negative = inhibition, most hits filed as inhibitors. actives 1.2% (n = 410,000). HepG2 CAGA-GFP TGF-b/SMAD3 reporter, GFP fluorescence, 18 h; TGF-beta stimulated, 500 pg/mL final. AID 588855; further: on the % scale 0 is the no-effect control and ±100 the full control effect; nearly all actives have a fitted effect of over 65% in size
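Read-out: total well GFP (ex488/em500-530) summed from mean per-cell fluorescence. Cells: HEPG2 CAGA-GFP, 1% FBS DMEM, 18 h at 37 degrees C with 500 pg/mL final TGF-beta. Unstimulated wells served as the full-inhibition control; stimulated DMSO wells = 0%.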
HepG2 tox-1: counter-screen for TGF-b inhibitors: cytotoxicity in HepG2 cells; HepG2 CAGA-GFP viability, ATP luminescence, 18 h; Potency, µM (series often up to 46.1 µM), for the others: top-dose activity change, negative = cytotoxicity, actives largely listed as cytotoxic; actives 0.76% (n = 410,000); AID 588856
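CellTiter-Glo luminescence gave cytotoxicity after 18 hours at 37 degrees C. The cells were HepG2 CAGA-GFP in 1% FBS DMEM, stimulated with 500 pg/mL TGF-beta after compound addition. %Activity was normalised to no-cell wells (complete cell-killing) and DMSO (no toxicity), and curves were fitted and classified.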
ATXN2 expr inh: ATXN2 expression inhibition; HEK-293 ATXN2-luciferase reporter, luminescence, 24 h; Potency, µM (titrated, usually from 57 µM), inactives show at the highest dose activity change, negative = inhibition, hits mostly inhibitors; actives 0.72% (n = 360,000); AID 1745845; further: on the % scale 0 is the no-effect control and ±100 the full control effect; nearly all actives have a fitted effect of over 55% in size
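ATXN2-luciferase reporter cells (luciferase flanked by upstream and downstream ATXN2 gene portions) were treated 24 h at 37 °C with compounds at up to 57 uM. SteadyGlo luminescence gave expression; GF-AFC fluorescence gave viability.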
VP16 counter: Gal4-VP16 reporter inhibition counter-screen; Potency, µM (doses to about 53.6 µM), without a hit: at the highest dose activity, negative = inhibition, hits mostly inhibitors; actives 3.5% (n = 310,000); Drosophila S2 Gal4-VP16 UAS-luciferase, luminescence, 20 h;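 further: Gal4-VP16 expression switched on by copper sulfate through the metallothionein promoter; on the % scale 0 is the no-effect control and ±100 the full control effect; nearly all actives have a fitted effect of over 50% in size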
ATXN viability: viability counter-screen for ATXN expression inhibitors; S2 cells (HEK-293 line with an ATXN2-luciferase reporter) viability, CellTiter-Fluor protease fluorescence, 24 h; Potency, µM (series often up to 56.7 µM), most hits filed as cytotoxic; actives 0.49% (n = 400,000); AID 651635; further: nearly all actives have a fitted effect of over 40% in size
TGFb CAGA inh: TGF-b pathway inhibition, cherry-pick retest; shares compounds with TGFb SMAD3 inh; HepG2 CAGA-GFP TGF-b reporter, GFP fluorescence, 18 h; cells stimulated with TGF-beta, 500 pg/mL; Potency, µM (titrated, usually from 46.1 µM), inactives show at the top dose activity, negative = inhibition, actives largely listed as inhibitors; actives 63% (n = 1,600); further: on the % scale 0 is the no-effect control and ±100 the full control effect; nearly all actives have a fitted effect of over 65% in size
HepG2 tox-2: HepG2 cytotoxicity, TGF-b inhibitor counterscreen | shares compounds with TGFb SMAD3 inh | HepG2 CAGA-GFP viability, ATP luminescence, 18 h; cells stimulated with TGF-beta, 500 pg/mL | Potency, µM (top dose mostly 46.1 µM), for inactives: top-dose activity, negative = cytotoxicity, usual class: inhibitors | actives 27% (n = 1,600) | AID 720535; further: on the % scale 0 is the no-effect control and ±100 the full control effect; nearly all actives have a fitted effect of over 70% in size
TGFb CCL64 inh: TGF-b inhibition, CCL64 orthogonal assay; shares compounds with TGFb SMAD3 inh; CCL64 CAGA-GFP reporter, TGF-b stimulated, GFP fluorescence, 18 h; Potency, µM (doses to about 46.1 µM), for the others: at the highest dose activity, negative = inhibition, actives largely listed as inhibitors; actives 41% (n = 1,600); further: nearly all actives have a fitted effect of over 65% in size
TGFb COP inh: validation of TGF-b inhibitors in HepG2 COP promoter reporter. Potency, µM (top dose mostly 46.1 µM), inactives show top-dose activity, negative = inhibition, hits mostly inhibitors. HepG2 COP-GFP TGF-b reporter, GFP fluorescence, 18 h; cells stimulated by added recombinant TGF-beta. actives 3% (n = 1,600). AID 720537. shares compounds with TGFb SMAD3 inh; further: nearly all actives have a fitted effect of over 70% in size
Starred values were filed as active, the others as inactive; i = inactive; u = inconclusive; x = no result shown; [ ] = dose if it differs, or a comment. Rows were chosen to be rich in hits. Some 6.1% of all compounds tested hit in one or more screens of this group. The call rests on the fitted dose curve; in most records, active means well fitted curve in the direction sought with a large enough effect; inconclusive means small, poorly fitted or top-dose-only effect, or another doubt; inactive means no such curve, though single readings can be large; an effect the other way counts as inactive or inconclusive. Potency means the concentration at half of the fitted maximal effect.

SMILES | RORg inh | TGFb SMAD3 inh | HepG2 tox-1 | ATXN2 expr inh | VP16 counter | ATXN viability | TGFb CAGA inh | HepG2 tox-2 | TGFb CCL64 inh | TGFb COP inh
COc1ccc(-n2c3c(cc(-c4nc(-c5ccc(Cl)cc5)cs4)c2=O)C(=O)CC(C)(C)C3)cc1 | x | 14.8% | 0.2% | 16.0% | x | i | x | x | x | x
c1ccc(-c2nc(-n3ccnc3)nc(-n3ccnc3)n2)cc1 | u | 0.0% | -30.0% | x | 4.5% | x | x | x | x | x
CCN=C1NN=C(c2cc(C)n(CCc3ccccc3)c2C)CS1 | 0.0% | 0.8% | -12.5% | 25.0% | -2.2% | i | x | x | x | x
CCCc1cc2c(cc1NC(=O)c1ccco1)OCO2 | 3.3% | u | 6.4% | -8.1% | -0.3% | i | -27.2% | 1.9% | 0.2% | -2.1%
O=C(NNc1ncnc2c1cnn2-c1ccccc1)c1cccc(Cl)c1 | x | 0.0% | 8.5% | 5.7% | x | i | x | x | x | x
CC1CC(C)C(=O)C(C(CC2CC(=O)NC(=O)C2)OC(=O)CC(=O)c2ccccc2)C1 (stereo not given) | x | 2.24µM* | -8.8% | 3.55µM* | x | u | 0.411µM* | u | 2.59µM* | 23.9%
Cc1nnc(Sc2cc(NCCCO)c([N+](=O)[O-])c3nonc23)s1 | 3.55µM* | 5.01µM* | 1.5% | u | 6.31µM* | x | 4.61µM* | 23.1µM* | 3.26µM* | u
Clc1ccc(-c2ccn[nH]2)cc1 | -33.2% | 9.4% | -1.1% | -9.4% | -17.3% | i | x | x | x | x
O=C(CSc1nccn1-c1cccc(Cl)c1)Nc1cccc(C(F)(F)F)c1 | x | u | -32.3% | x | x | x | x | x | x | x
COc1ccc(/C(C)=N/Nc2nc3ccccc3nc2C)cc1 | 2.51µM* | 7.94µM* | -40.7% | -21.1% | 12.6µM* | i | u | -1.4% | -13.5% | 12.5%
Cc1ccc(NC(=O)/C(C#N)=C/c2ccc(-c3ccc(Cl)c(C(=O)O)c3)o2)cc1C | x | -26.5% | -10.6% | 8.7% | x | i | x | x | x | x
Cc1ccc(C(NC(=O)C2CCCCC2)c2c(O)ccc3ccccc23)cc1 (stereo not given) | 5.4% | 4.47µM* | 1.4% | -8.0% | -10.5% | u | 7.31µM* | u | 23.1µM* | 34.7%
Cc1ccc(C)c(OCCC(=O)OCC(=O)N2CCN(S(=O)(=O)c3ccc(Cl)cc3)CC2)c1 | x | 4.4% | -17.0% | u | x | u | x | x | x | x
CN(C)C(=O)c1ccc(/C=C/c2ccnc3ccccc23)cc1 | x | u | -33.0% | x | x | x | x | x | x | x
Cn1c(CN2CCN(c3ccccc3NS(C)(=O)=O)CC2)nc2ccccc21 | -28.3% | -13.0% | -0.1% | x | -12.0% | i | x | x | x | x
Cc1ccccc1N1Cc2ccccc2C1=O | x | -8.2% | -13.6% | -9.5% | x | i | x | x | x | x
COc1ccc(CN2CCN(c3ncnc4scc(-c5ccc(F)cc5)c34)CC2)cc1 | 18.6% | 11.2µM* | -25.6% | u | 18.5% | i | 20.6µM* | u | u | 41.1%
C[C@H](CO)N1C[C@H](C)[C@@H](CN(C)Cc2ccc(Oc3ccccc3)cc2)Oc2c(NC(=O)c3ccncc3)cccc2C1=O | x | 14.1µM* | -0.3% | 0.0% | x | u | 23.1µM* | u | u | 37.3%
Cc1nn(-c2ccccc2)c(N2CCCC2)c1/C=N/NC(=S)Nc1ccccc1F | 0.355µM* | 0.0% | -41.6% | 31.2% | 0.355µM* | i | x | x | x | x
Nc1ccc2c(c1)C=C/C2=C\c1ccccc1 | x | 3.3% | -28.2% | x | x | x | x | x | x | x
O=C(Nc1ccccc1)Nc1nnc(CSCc2ccccc2Cl)s1 | u | 7.94µM* | -55.3% | u | u | u | u | -27.9% | u | -5.7%
CN(C)CCCN(C(=O)c1ccco1)c1nc2ccc(Cl)cc2s1 | -4.5% | u | -32.0% | u | 3.9% | x | x | x | x | x
COc1cc(C(=O)c2cocc2C(=O)c2ccc3c(c2)OCO3)cc(OC)c1OC | -14.1% | u | 4.3% | 6.0% | 5.4% | i | -10.4% | 1.2% | -15.1% | -13.8%
Cc1cccc(CS(=O)(=O)c2ncc(Cl)c(C(=O)Nc3c(C)cccc3C)n2)c1 | u | 6.31µM* | 10µM* | -17.7% | 8.91µM* | u | 4.61µM* | 9.2µM* | 4.61µM* | u
CCOc1ccc(C(=O)c2oc3ccccc3c2NC(=O)c2cc(=O)c3ccc(C)cc3o2)cc1 | x | -6.8% | -14.2% | 0.9% | x | i | x | x | x | x
COc1ccc(NC(=O)N(C)C[C@H]2Oc3c(NC(=O)c4nc5ccccc5s4)cccc3C(=O)N([C@@H](C)CO)C[C@H]2C)cc1 | x | 11.2µM* | -5.9% | u | x | x | u | -22.4% | 18.4µM* | 38.0%
Nc1cc2[nH]c(=O)c3ccccc3c2cc1[N+](=O)[O-] | x | 11.2µM* | -9.7% | -0.5% | x | u | u | u | u | 70.8%
Cc1ccc(C)c(N2CCN(CCCNC(=O)c3ccc4nc(N5CCCCC5)sc4c3)CC2)c1 | x | -2.5% | -2.0% | 53.9% | x | i | x | x | x | x
Cc1cc(O)c(Sc2ncn[nH]2)cc1NS(=O)(=O)c1ccc(Cl)cc1 | x | -8.0% | -3.4% | -4.2% | x | i | x | x | x | x
CC(C)(C)c1ccc(/C=C2\SC(=O)N(CCNC(=O)c3cccc(S(=O)(=O)N4CCOCC4)c3)C2=O)cc1 | u | 12.6µM* | -19.2% | -11.2% | 2µM* | u | 7.31µM* | u | u | 17.9%

Compound activity as filed in PubChem BioAssay.
